# Measured values reported in the supplement of paper PMC6555819.
# Key:
# Test in all cases: PBM binding z-score (relative to random genomic background probes); higher = stronger binding; sequences stand for … in GC…GCGATTGACAGCGTAGAATGAAGG
# [1] = tested on: FXR:RXRa (NR concentration 270 nM, RXRa partner concentration 90 nM)
# Method in brief: (§1)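 Custom Agilent 4×180K protein-binding microarrays carried double-stranded probes, each with a 34-nt variable region. These regions held direct-repeat seeds, single-nucleotide variants, half-site ablations and random human genomic background sequences. Ligand-free nuclear receptor dimers were incubated on the arrays for 1 h, antibodies against each partner (one per run) detected binding, and scanned fluorescence was regression-normalized. Binding z-scores take the random background probes as reference.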
# [2] = tested on: LXRa:RXRa (NR concentration 270 nM, RXRa partner concentration 90 nM)
# Method in brief: as §1
# [3] = tested on: LXRa homodimer (NR concentration 270 nM)
# Method in brief: as §1
# [4] = tested on: LXRb:RXRa (NR concentration 270 nM, RXRa partner concentration 90 nM)
# Method in brief: as §1
# [5] = tested on: LXRb homodimer (NR concentration 270 nM)
# Method in brief: as §1
# [6] = tested on: PPARa:RXRa (NR concentration 270 nM, RXRa partner concentration 90 nM)
# Method in brief: as §1
# [7] = tested on: PPARg:RXRa (NR concentration 180 nM, RXRa partner concentration 90 nM)
# Method in brief: as §1
# [8] = tested on: PPARg:RXRa 270nM:90nM, anti-RXR (NR concentration 270 nM, RXRa partner concentration 90 nM)
# Method in brief: as §1
# [9] = tested on: PPARg:RXRa 30nM:10nM, anti-RXR (NR concentration 30 nM, RXRa partner concentration 10 nM)
# Method in brief: as §1
# [10] = tested on: PPARg:RXRa 90nM:30nM, anti-RXR (NR concentration 90 nM, RXRa partner concentration 30 nM)
# Method in brief: as §1
Sequence,PBM binding z-score [1],PBM binding z-score [2],PBM binding z-score [3],PBM binding z-score [4],PBM binding z-score [5],PBM binding z-score [6],PBM binding z-score [7],PBM binding z-score [8],PBM binding z-score [9],PBM binding z-score [10]
CCTTACGGGTCACTGATAGGTTATAGCATTTGGA,5.04,4.27,0.473,3.53,0.0559,5,4.57,4.4,1.47,3.36
GCTTGTATATCAAGGTTAAGAAAGACTAAGCTAA,0.268,1.1,-0.0678,0.659,-0.396,1.19,0.639,0.798,0.189,0.527
GCTAGTTGGTTAGTAAAAGGTCACACACCGGTCG,2.97,4.33,4.85,4.1,1.08,4.6,2.08,3.55,1.87,3.47
ATATCTAGGTTACATCCGGGTCATTCAGGCTATG,2.52,4.41,1.93,3.04,1.64,4.41,6,5.11,2.4,4.09
ACATGTAGGTTATCGGGTCATTCAGTTTGCGCAT,3.45,3.33,1.98,3.33,1.7,4.49,6.1,5.23,2.59,4.9
TTAATGAGGTTATAAGATCAGGGAACGTTGCAAA,1.87,1.75,0.416,1.58,0.291,3.04,1.96,2.7,1.97,2.32
TCAGACAGGTGAAGGTAACTCACGTACGCAGTCG,0.8,2.26,-0.278,0.983,-0.343,1.2,0.954,2.09,3.55,2.75
CGAACTAGGTCAAGGACAATGAATCTCCGCACGC,3.47,2.4,0.0804,1.37,-0.174,4.72,7.83,6.69,4.46,6.15
TCTTGTAGATCAAAAGTTAAGAAAGCCGAAGCCT,0.493,0.329,-0.368,0.277,-0.137,1.31,1.83,4.32,3.84,4.55
CCTGACGGGTCACGAGGTTATAGCACGACGAGCG,5.64,4.17,0.355,3.29,-0.286,5.34,5.73,5.6,1.87,3.91
TAGCCTAGGTCAGATCGGGCCAGTACACGCTATA,2.56,1.36,-0.186,0.718,-0.385,1.82,0.74,0.997,-0.169,-0.0312
ATCTGTAGGTAAAGTTCAGTGAAAGATCGATAGA,0.691,1.44,1.19,1.01,0.396,2.28,3.37,4.2,2.41,3.78
AGTCAAAGTTCACTAGGTAACGTAAGATTCAGCT,5.37,5.1,3.04,3.17,1.11,5.11,7.61,6.5,3.74,6.12
CCGAGTAGCTTATGGGGCATTCAGGCAACGGTGA,-0.494,-0.536,-0.883,-0.715,-1.2,-0.234,-0.0289,-0.512,-0.765,-0.818
CATTACGGGTCACGAGGTTATAGCACGACGAGCG,7.14,6.04,2.06,4.56,1,6.33,8.49,7.3,4.45,6.59
TTAACAAGGTGAGCTGAGGTCGTTGATCCAACTC,1.71,1.21,-0.57,0.45,-0.886,1.72,0.604,0.987,0.415,0.24
TAGCCTAGGTCATGCGGGCCAGTATGGTGTCGGC,3.96,3.27,-0.0396,1.44,-0.233,3.43,1.79,2.41,-0.0378,1.2
CGAACGAGGGCATGAGTTGATAGAAAATGCCGAT,0.363,0.324,-0.393,0.256,-0.832,1.58,1.42,1.33,0.36,0.956
TCATATAGGTAAACAGGTGAACGTCCGTAAGTTA,1.03,1.3,0.422,1.09,-0.0806,2.56,2.7,3.48,4.2,3.9
AACTCTAGGTAAAGTTCAGTGAAAGATCGATAGA,0.741,1.51,1.46,1.06,0.134,2.44,3.7,4.77,2.77,4.53
TCTCGGAGGACACGTAGGTCAGAGCTTTCCAGAG,0.6,0.395,-0.0787,0.22,-0.976,1.09,0.109,1.13,2.08,1.61
TCTTGTAGATCAATAGAGGTTAAGAAAGTGCGCT,0.723,3.4,0.589,1.83,-0.158,1.8,-0.124,1.46,2.83,2.18
CAGCCTAGGTCAGGTCCAGTATAGGAGGAACGTT,1.07,0.851,-0.352,0.578,-1.03,1.24,0.465,0.541,-0.0378,0.231
TCTGCTAGGACAGTTGGTCAGCTAACGAGCTGCC,-0.435,-0.527,-0.541,-0.91,-0.315,-0.722,-0.522,-0.161,0.654,0.296
AGAACGAGGCCACGCTGAGTTGATAGCAGAGTAG,0.0545,-0.515,-0.521,-0.809,-0.992,0.356,0.903,0.196,-0.0987,0.189
